Laboratory results published in PubChem BioAssay (NCATS).
Several values for one entry are separate records, joined by “and”; a condition that tells them apart may be missing. Identical values can stand only once. Records with an inconclusive call do not appear. Where a call stands in place of a potency, no number is given. A structure can be active in one record and inactive in another. Activity calls are given as the source filed them. The call rests on the fitted dose curve; in most records, active means well fitted curve in the direction sought with a large enough effect; inconclusive means small, poorly fitted or top-dose-only effect, or another doubt; inactive means no such curve, though single readings can be large; an effect the other way counts as inactive or inconclusive.

What was measured:
[1] = Viability qHTS for spleen associated tyrosine kinase inhibitor (SYKi) naive MV4-11 cells (AID 1963823); further: nearly all actives have a fitted effect of over 40% in size; further: potency means the concentration at half of the fitted maximal effect
How it was run: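 Luminescence from CellTiter-Glo, developed 10 min at room temperature, gave viability of MV4-11 cells never exposed to SYK inhibitor. Cells (500/well) had been incubated with compounds for 72 hr under standard culture conditions.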

[2] = Quantitative highthroughput screen to assess conditional lethalithy of NOMO1 cells grown in RPMI1640 with untreated serum (RPMI+s) (AID 1963876); further: nearly all actives have a fitted effect of over 35% in size; further: potency means the concentration at half of the fitted maximal effect
How it was run: (§1)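 Each medium arm—HPLM with 10% dialyzed FBS, or RPMI1640 with 5 mM glucose and 10% untreated or dialyzed FBS—was screened against an 11-point, 3-fold compound titration for 48 h at 37 °C, with CellTiter-Glo luminescence as endpoint.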

[3] = Quantitative highthroughput screen to assess conditional lethalithy of NOMO1 cells grown in RPMI1640 with dialyzed fetal bovine serum (RPMI+ds) (AID 1963877); further: nearly all actives have a fitted effect of over 30% in size; further: potency means the concentration at half of the fitted maximal effect; on Viability: series mostly up to about 46 µM
How it was run: as §1

[4] = Quantitative highthroughput screen to assess conditional lethalithy of NOMO1 cells grown in Human Plasma-Like Medium with dialyzed fetal bovine serum (HPLM+ds) (AID 1963878); further: nearly all actives have a fitted effect of over 35% in size; further: potency means the concentration at half of the fitted maximal effect
How it was run: as §1

[5] = Quantitative highthroughput screen to assess conditional lethalithy of P12 Ichikawa cells grown in Human Plasma-Like Medium with dialyzed fetal bovine serum (HPLM+ds) (AID 1963879); conditions: Potency: viability; further: nearly all actives have a fitted effect of over 35% in size; further: potency means the concentration at half of the fitted maximal effect; on Viability: series mostly up to about 46 µM
How it was run: as §1

[6] = Quantitative highthroughput screen to assess conditional lethalithy of P12 Ichikawa cells grown in RPMI1640 with dialyzed fetal bovine serum (RPMI+ds) (AID 1963880); conditions: Potency: P12-Ichikawa viability; further: nearly all actives have a fitted effect of over 35% in size; further: potency means the concentration at half of the fitted maximal effect
How it was run: as §1

[7] = Quantitative highthroughput screen to assess conditional lethalithy of P12 Ichikawa cells grown in RPMI1640 with untreated serum (RPMI+s) (AID 1963881); conditions: Potency: viability; further: nearly all actives have a fitted effect of over 35% in size; further: potency means the concentration at half of the fitted maximal effect; on Viability: series mostly up to about 46 µM
How it was run: as §1

[8] = Quantitative highthroughput screen to assess conditional lethalithy of SEM cells grown in Human Plasma-Like Medium with dialyzed fetal bovine serum (HPLM+ds) (AID 1963882); further: nearly all actives have a fitted effect of over 35% in size; further: potency means the concentration at half of the fitted maximal effect; on Viability: series mostly up to about 46 µM
How it was run: as §1

[9] = Quantitative highthroughput screen to assess conditional lethalithy of SEM cells grown in RPMI1640 with unreated serum (RPMI+s) (AID 1963883); further: nearly all actives have a fitted effect of over 35% in size; further: potency means the concentration at half of the fitted maximal effect
How it was run: as §1

[10] = Cellular viability qHTS for adrenocortical cancer (ACC) cell line SW-13 (AID 1963989); conditions: SW-13 ACC cells viability, CellTiter-Glo, 48 h; activity (max response): stronger effect = lower value;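 further: cells grown in serum-free medium with ITS supplement; nearly all actives have a fitted effect of over 65% in size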
How it was run: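 Compound titrations (up to 46 uM final, in DMSO) were applied to SW-13 cells for 48 h at 37C/5% CO2. Reading used CellTiter-Glo after 20 min at room temperature; fitted curves yielded IC50 and efficacy.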

[11] = Quantitative highthroughput screen to assess conditional lethalithy of SEM cells grown in RPMI1640 with dialyzed fetal bovine serum (RPMI+ds) (AID 1963884); further: nearly all actives have a fitted effect of over 35% in size; further: potency means the concentration at half of the fitted maximal effect; on Viability: series mostly up to about 46 µM
How it was run: as §1

[12] = Cellular viability qHTS for adrenocortical cancer (ACC) cell line NCI-H295R (AID 1963990); further: nearly all actives have a fitted effect of over 60% in size; further: potency means the concentration at half of the fitted maximal effect
How it was run: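 Readout: CellTiter-Glo luminescence, 20 min RT. Exposure: 48 h, 37C/5% CO2. Cells: NCI-H295R, ITS-DMEM serum-free. Range: up to 46 uM. Analysis: 4PL fit, IC50 plus efficacy.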

[13] = Viability qHTS for spleen associated tyrosine kinase inhibitor (SYKi) drug resistant MV4-11 cells (AID 1963824); further: nearly all actives have a fitted effect of over 35% in size; further: potency means the concentration at half of the fitted maximal effect
How it was run: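 CellTiter-Glo luminescence, read 10 min after reagent addition, reports viability after a 72 hr compound exposure. Cells are an MV4-11 line made resistant to SYK inhibition, seeded at 500 per well onto compound-containing plates.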

## C[C@H](NC(=O)[C@@H](O)c1cc(F)cc(F)c1)C(=O)N[C@@H]1C(=O)N(C)c2ccccc2-c2ccccc21
[1]
  Potency: inactive
[2]
  Potency: inactive
[3]
  Potency: inactive
[4]
  Potency: inactive
[5]
  Potency: inactive
[6]
  Potency: inactive
[7]
  Potency: inactive
[8]
  Potency: inactive
[9]
  Potency: inactive
[10]
  activity (max response): -11.3% (inactive)

## CC(C)C(C)C=CC(C)C1CCC2C3=CC=C4CC(O)CCC4(C)C3CCC21C (centres undefined)
[1]
  Potency: inactive
[2]
  Potency: inactive
[3]
  Potency: inactive
[4]
  Potency: inactive
[5]
  Potency: inactive
[6]
  Potency: inactive
[7]
  Potency: inactive
[8]
  Potency: inactive
[9]
  Potency: inactive
[11]
  Potency: inactive
[10]
  activity (max response): 11.2% (inactive)
[12]
  Potency: inactive

## CCCOc1ccc(C(=O)OCCN(CC)CC)cc1N
[1]
  Potency: inactive
[2]
  Potency: inactive
[3]
  Potency: inactive
[4]
  Potency: inactive
[5]
  Potency: inactive
[6]
  Potency: inactive
[7]
  Potency: inactive
[8]
  Potency: inactive
[9]
  Potency: inactive
[11]
  Potency: inactive
[10]
  activity (max response): -2.3% (inactive) and -19.7% (inactive)
[12]
  Potency: inactive

## Cc1c(CCOc2ccc(C(=O)O)cc2)c2cc(Cl)ccc2n1C(c1ccccc1)c1ccccc1
[1]
  Potency: inactive
[2]
  Potency: inactive
[3]
  Potency: inactive
[4]
  Potency: inactive
[5]
  Potency: 14.8 µM (active)
[6]
  Potency: inactive
[7]
  Potency: inactive
[8]
  Potency: inactive
[9]
  Potency: inactive
[11]
  Potency: inactive
[10]
  activity (max response): -0.782% (inactive)
[12]
  Potency: inactive

## N[C@@H](CC(=O)N1CCn2c(nnc2C(F)(F)F)C1)Cc1cc(F)c(F)cc1F
[1]
  Potency: inactive
[2]
  Potency: inactive
[3]
  Potency: inactive
[4]
  Potency: inactive
[5]
  Potency: inactive
[6]
  Potency: inactive
[7]
  Potency: inactive
[10]
  activity (max response): -2.25% (inactive)
[12]
  Potency: inactive

## CCCc1nc(C)c2c(=O)[nH]c(-c3cc(S(=O)(=O)N4CCN(CC)CC4)ccc3OCC)nn12
[1]
  Potency: inactive
[2]
  Potency: 9.35 µM (active)
[3]
  Potency: 9.35 µM (active)
[4]
  Potency: 9.35 µM (active)
[5]
  Potency: 16.6 µM (active)
[6]
  Potency: 9.35 µM (active)
[7]
  Potency: 10.5 µM (active)
[8]
  Potency: 11.8 µM (active)
[9]
  Potency: 9.35 µM (active)
[11]
  Potency: 7.43 µM (active)
[10]
  activity (max response): -1.6% (inactive) and 3.7% (inactive)
[12]
  Potency: inactive

## CCOC(=O)C=C[C@H](C[C@@H]1CCNC1=O)NC(=O)[C@@H](CC(=O)[C@@H](NC(=O)c1cc(C)on1)C(C)C)Cc1ccc(F)cc1
[1]
  Potency: inactive
[2]
  Potency: inactive
[3]
  Potency: inactive
[4]
  Potency: inactive
[5]
  Potency: inactive
[6]
  Potency: inactive
[7]
  Potency: inactive
[8]
  Potency: inactive
[9]
  Potency: inactive
[11]
  Potency: inactive

## CCCCCCCOc1ccc(CCC(N)(CO)CO)cc1C(F)(F)F
[1]
  Potency: 7.42 µM (active)
[13]
  Potency: 8.33 µM (active)
[12]
  Potency: 10 µM (active)

## COc1ccc(C2Sc3ccccc3N(CCN(C)C)C(=O)C2OC(C)=O)cc1 (centres undefined)
[1]
  Potency: inactive
[2]
  Potency: inactive
[3]
  Potency: inactive
[4]
  Potency: inactive
[5]
  Potency: inactive
[6]
  Potency: inactive
[7]
  Potency: inactive
[8]
  Potency: inactive
[9]
  Potency: inactive
[11]
  Potency: inactive

## NC[C@H](O)c1ccc(O)c(O)c1
[1]
  Potency: inactive
[2]
  Potency: inactive
[3]
  Potency: inactive
[4]
  Potency: inactive
[5]
  Potency: inactive
[6]
  Potency: inactive
[7]
  Potency: inactive
[8]
  Potency: inactive
[9]
  Potency: inactive
[11]
  Potency: inactive
[10]
  activity (max response): -12.7% (inactive) and 7.51% (inactive)
[12]
  Potency: inactive

## CC(=O)N(C)C1(c2ccccc2)CCN(CCC[C@]2(c3ccc(Cl)c(Cl)c3)CCCN(C(=O)c3ccccc3)C2)CC1
[1]
  Potency: 4.11 µM (active)
[2]
  Potency: 1.87 µM (active)
[3]
  Potency: 1.87 µM (active)
[4]
  Potency: 0.526 µM (active)
[5]
  Potency: 2.96 µM (active)
[6]
  Potency: 2.96 µM (active)
[7]
  Potency: 7.43 µM (active)
[8]
  Potency: 0.662 µM (active)
[9]
  Potency: 0.743 µM (active)
[11]
  Potency: 1.05 µM (active)

## O=C(O)c1cccnc1Nc1cccc(C(F)(F)F)c1
[1]
  Potency: inactive
[2]
  Potency: inactive
[3]
  Potency: inactive
[4]
  Potency: inactive
[5]
  Potency: inactive
[6]
  Potency: inactive
[8]
  Potency: inactive

## CN(C(=O)c1c(O)c2ccccc2n(C)c1=O)c1ccccc1
[1]
  Potency: inactive
[13]
  Potency: 11.9 µM (active) and inactive
[12]
  Potency: inactive

## O=C1c2cccc(O)c2C(=O)c2c(O)cc(CO)cc21
[1]
  Potency: 8.33 µM (active)
[2]
  Potency: inactive
[3]
  Potency: inactive
[4]
  Potency: inactive
[5]
  Potency: inactive
[7]
  Potency: inactive
[8]
  Potency: inactive
[9]
  Potency: inactive
[11]
  Potency: inactive
[10]
  activity (max response): 13.5% (inactive)
[12]
  Potency: inactive

## CC1(C)Cc2c(sc(NC(=S)NC(=O)c3ccccc3)c2C(=O)O)CO1
[1]
  Potency: 14.8 µM (active)
[2]
  Potency: inactive
[3]
  Potency: inactive
[4]
  Potency: inactive
[5]
  Potency: inactive
[6]
  Potency: inactive
[7]
  Potency: inactive
[8]
  Potency: inactive
[9]
  Potency: inactive
[11]
  Potency: inactive
[10]
  activity (max response): 11% (inactive)
[12]
  Potency: inactive

## CN1C[C@H]2c3ccccc3Oc3ccc(Cl)cc3[C@@H]2C1
[1]
  Potency: 26.6 µM (active)
[2]
  Potency: inactive
[3]
  Potency: inactive
[4]
  Potency: inactive
[5]
  Potency: inactive
[6]
  Potency: inactive
[7]
  Potency: inactive
[9]
  Potency: 26.4 µM (active)
[10]
  activity (max response): -18.3% (inactive)

## CN1CCN2c3ncccc3Cc3ccccc3C2C1 (centres undefined)
[1]
  Potency: inactive
[2]
  Potency: inactive
[3]
  Potency: inactive
[4]
  Potency: inactive
[5]
  Potency: inactive
[6]
  Potency: inactive
[9]
  Potency: inactive
[11]
  Potency: inactive
[10]
  activity (max response): -3.47% (inactive)
[12]
  Potency: inactive
